Source: PubChem BioAssay AID1016 (Sanford-Burnham Center for Chemical Genomics, 2008)
Hit rate of the full screen: of about 200,000 compounds, about 330 (0.17%) were called active. Shown is part of a subset that was picked to be rich in actives. Unmarked numbers belong to inactive results.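 How the source made its calls: active means activation factor of 2 or more at 20 µM, a signal rise over negative controls twice the positive control's; inactive means the rest.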 Where a SMILES comes first, the peptide text is derived from it. [ ]: non-standard residue; d: D form. ξ: configuration not given here. ξM = CSCCC(N)C(=O)O

Each compound was assayed on alkaline phosphatase, intestinal [Bos taurus] (assay: IAP enzyme activity enhancers – biochemical, bovine IAP, CDP-star luminescence, primary screen (AID 1016)). Conditions: purified bovine IAP, 30 min, at 20 µM, hits give high values, fold of DMSO-control signal, blank-subtracted.

SMILES	activation factor
CN(C)S(=O)(=O)Oc1ccccc1C(=O)Nc1ccccc1Cl	0.9
CCc1ccc(Nc2nnc(SCC(=O)c3ccc4c(c3)NC(=O)CO4)s2)cc1	1.2
COc1ccc(C2N=C(N)N=C(N)N2c2ccccc2)cc1OC (stereo not drawn)	3 (active)
CN(C)c1ccc(NC(=O)CSc2n[nH]c(-c3ccco3)n2)cc1	1
COc1ccc(/C=C/C(=O)NC(=S)NN2CCCCC2c2cccnc2)cc1 (stereo not drawn)	0.7
CC(C)OC(=O)CN1CCN(c2ccc(Cl)cc2)CC1	1.1
S=C(NCc1cccnc1)Nc1ccc(Cl)cc1Cl	0.9
Cc1ccccc1CCN(CC(=O)NC1CCCCC1)C(=O)c1csnn1	1
Cc1[nH]nc(SCC(=O)NCC(C)C)c1[N+](=O)[O-]	1.2
O=C(COC(=O)c1ccco1)NCc1ccc(Cl)cc1	1
CCCn1c(C(Cc2ccccc2)NC(=O)COC)nc2ccccc21 (stereo not drawn)	0.9
O=[N+]([O-])c1cc(S(=O)(=O)Nc2cccc(Cl)c2)ccc1N=Nc1c(O)[nH]c2ccccc12	0.8
CC(NC(=O)c1ccc(N2CCNCC2)c([N+](=O)[O-])c1)C12CC3CC(CC(C3)C1)C2 (stereo not drawn)	1.1
CCOc1ccc(C(O)Cc2nc3ccccc3n2C)cc1 (stereo not drawn)	0.8
COc1ccc(C2SCCN2S(=O)(=O)c2ccccc2)cc1OC (stereo not drawn)	1
O=C(C1CCN(S(=O)(=O)c2ccc(Br)s2)CC1)N1CCN(C2CCCCC2)CC1	1.2
Cc1ccc(NC(=O)NC(=O)N(C2CCCCC2)S(=O)(=O)c2ccccc2)cc1	1.1
C1=C(CCNc2ncnc3c2cnn3-c2ccccc2)CCCC1	0.9
CC(C)CC(CO)N1CCN(C(=O)c2ccc(Cl)cc2Cl)CCC1=O (stereo not drawn)	1.2
CCC(=O)N1c2ccccc2NC2=C(C(=O)CCC2)C1c1ccco1 (stereo not drawn)	1
CCOC(=O)COc1cc(O)c2c(=O)cc(-c3ccccc3)oc2c1	1.1
C/C(CC(=O)Nc1cccc(C(F)(F)F)c1)=N\NC(=O)C(=O)NCC(C)C	1.3
O=C(NCc1ccccc1Cl)C1CCN(S(=O)(=O)N2CCOCC2)CC1	1
CC1Cc2ccccc2N1C(=O)CSc1nnc(C2CC2)n1C (stereo not drawn)	1
COC(=O)C1=NN(c2ccccc2)C2C(=O)N(c3ccccc3OC)C(=O)C12 (stereo not drawn)	0.9

SMILES	activation factor
C=CCC(CC=C)(C(N)=O)c1ccccc1	1
CCCC1OC23CCCCC2C(C#N)(C#N)C1(C#N)C(=N)O3 (stereo not drawn)	1.1
CC1=CC=CC2=N/C(=N\S(=O)(=O)c3ccc(F)cc3F)c3ccccc3CN12	0.9
[O-][n+]1c2c(nn1-c1ccc(Cl)c(Cl)c1)-c1nonc1CC2	1.1
CC1CN(C(=O)c2ccccc2NS(=O)(=O)c2cccc([N+](=O)[O-])c2)CC(C)O1 (stereo not drawn)	0.9
COc1cccc(NC(=S)C(C#N)=C2N(C)c3ccccc3N2C)c1	1.1
CCCn1c(C(O)c2cc(OC)ccc2OC)nc2ccccc21 (stereo not drawn)	73.3 (active)
CC(=O)N1CCN(S(=O)(=O)c2ccc(C)c([N+](=O)[O-])c2)C1C(C)C (stereo not drawn)	1
CCCN(CCC)CCCNC(=O)CNC(=O)c1nn(-c2ccc(OC)cc2)c(=O)c2ccccc12	1.1
CCOc1cc(NC(=S)NCc2ccco2)c(OCC)cc1NC(=O)c1ccco1	1
Cc1sc2nc(COC(=O)C(NC(=O)c3ccc(Cl)cc3Cl)C(C)C)[nH]c(=O)c2c1C (stereo not drawn)	0.7
CCS(=O)(=O)c1ccc(O)c(NC(=O)COc2ccc(Cl)cc2)c1	1
O=[N+]([O-])c1ccc2c(c1)C(N1CCOCC1)/C(=C/C1(O)CCCCC1)O2 (stereo not drawn)	1.1
O=C(Oc1ccc2c(c1)CCC2)N1CCOCC1	2.4 (active)
COc1ccc(CCNC(=O)CSc2nnc3ccc(-c4ccncc4)nn23)cc1	1.1
Cc1ccccc1NC(=O)c1ccc(COc2ccc3c(C)cc(=O)oc3c2)cc1	1
COCCNC(=O)/C(C#N)=C/c1nc(N(C)C)n(-c2ccc(F)cc2)c1Cl	1
Cc1cc(/C=C2/C(=N)N3C(=NC2=O)SN=C3S(C)(=O)=O)c(C)n1-c1ccccc1	1.1
O=C(OCC(=O)c1c[nH]c2ccccc12)c1cccc(O)c1	1.2
CCOc1cc(N2CCOCC2)c(OCC)cc1NC(=O)C1=NN(c2cccc(C)c2)C(=O)CC1	0.9
COc1ccc(/C=N/NC(=O)CNC(=O)c2ccc(S(=O)(=O)N3CCCC3)cc2)c(OC)c1	1.1
COc1cccc(N(Cc2nnc3n2CCCCC3)C(=O)Nc2ccccc2F)c1	1.1
Cc1nc2sc(C(c3ccco3)N3CCOCC3)c(O)n2n1 (stereo not drawn)	0.9
Cc1ccc(NC(=O)c2csc3c2CCCC3)cc1	0.9
CC(C)C(C)(C#N)NC(=O)CSc1nncn1-c1ccccc1 (stereo not drawn)	1

SMILES	activation factor
CCNS(=O)(=O)c1ccc(NC(=O)Nc2cccc(C(F)(F)F)c2)cc1	0.6
CC(=O)c1sc(N/N=C/c2ccc(C(C)C)cc2)nc1C	0.9
CC(=O)NCCC(=O)Nc1cc(S(=O)(=O)N2CCOCC2)ccc1N1CCOCC1	1
O=C(CN1CCOCC1)Nc1c(Cl)cc(Cl)cc1Cl	1
COc1ccc(C2/C(=C(/O)c3ccccc3)C(=O)C(=O)N2c2ncccn2)cc1OC (stereo not drawn)	1
Cc1cccc(-n2cnc(C(=O)NNC(=S)Nc3ccccc3)c2)n1	1.6
COc1ccccc1Nc1nc(N)nc(CN(C)C2CCCCC2)n1	0.9
O=C(Nc1nnc(C2CC2)s1)C1=NN(C2CCS(=O)(=O)C2)C(=O)CC1 (stereo not drawn)	1
N=c1c2c(-c3ccccc3)c(-c3ccccc3)n(Cc3ccccc3)c2ncn1CCCO	1.4
Cc1ccc(-n2cnc3ncnc(-c4ccccc4)c32)cc1	1.1
CC(=O)Nc1ccc(NC(=O)CSCc2cnn(-c3ccccc3)c2-n2cccc2)cc1	0.6
Cc1cc(C)c(NC(=S)N2CCCC2C(=O)O)c(C)c1 (stereo not drawn)	0.7
CCCNC(=S)N1CCCC(c2nc3ccccc3[nH]2)C1 (stereo not drawn)	1.1
O=C(O)c1n[nH]nc1-c1ccccc1	0.9
CCOC(=O)Cn1c2c(c(-c3ccccc3OC)cc1=O)CCCC2	2.1 (active)
NS(=O)(=O)c1ccc(NC(=O)COC(=O)c2ccco2)cc1	1
CC1CCC(C(C)C)C(=O)/C1=C\c1ccc(NC(=O)CCC(=O)O)cc1 (stereo not drawn)	0.9
CCn1cc(/C=C2/SC(=S)NC2=O)c(C)n1	1.1
C=CCc1cccc2cc(C(=O)NC3CCCC3)c(=O)oc12	0.9
COc1cc2c(cc1NC(=O)CN1CCN(S(=O)(=O)c3ccc(F)cc3)CC1)oc1ccccc12	2 (active)
O=C(CCCn1c(=O)c2sccc2n(CC(=O)NCC2CCCO2)c1=O)NCc1ccco1 (stereo not drawn)	1
CCc1nnc(NC(=O)C2CC(=O)N(c3ccc4c(c3)OCCO4)C2)s1 (stereo not drawn)	0.4
Cc1cc2oc(=O)cc(CN3CCN(S(=O)(=O)c4cccs4)CC3)c2cc1C(C)C	0.9
O=C(NN1C(=O)C2C3C=CC(O3)C2C1=O)c1ccncc1 (stereo not drawn)	0.8
O=C(Nc1cc(S(=O)(=O)N2CCOCC2)ccc1Cl)c1cc(=O)c2ccccc2o1	1.3

SMILES	activation factor
Fc1ccccc1Cc1ccc(Cl)nn1	0.9
COc1ccc(C(CC(=O)c2ccccc2)S(=O)(=O)c2ccccc2)cc1 (stereo not drawn)	1
O=C(N/N=C/c1cccc([N+](=O)[O-])c1)C1CC(=O)N(c2ccc(Br)cc2)C1 (stereo not drawn)	0.7
Cc1ccnc(NC(=O)Cn2ccc([N+](=O)[O-])n2)c1	1
COc1ccc(/C=N/n2c(C)cc(C)cc2=O)cc1	1.2
COc1ccc(F)c(-c2nc(CN3CCC(c4ccccc4)CC3)c(C)o2)c1	1.1
CC(=O)Nc1ccccc1OC(=O)N1CCOCC1	0.9
CC(NC(=S)Nc1ccc(OC(F)F)cc1)c1ccc(F)cc1 (stereo not drawn)	0.8
CN(c1ccc(OCC(=O)OCC(=O)Nc2cccc([N+](=O)[O-])c2)cc1)S(=O)(=O)c1ccc(F)cc1	0.8
COC(=O)CNC(=O)C(CCSC)NC(C)=O (stereo not drawn) (Ac-[ξM]-Gly-OMe)	1
O=C(C(=O)N1CCc2ccccc2C1)c1c[nH]c2ccccc12	0.9
Cc1ccc(C(=O)NC(=S)NCc2cccnc2)cc1	1
CC(C)NC(=S)N1CCN(C(c2ccccc2)c2ccccc2)CC1	0.9
COc1ccccc1NC1=NC(c2ccc(Cl)cc2)N=C(N)N1 (stereo not drawn)	2.7 (active)
COc1cc(NC(=S)NCc2ccc(S(N)(=O)=O)cc2)cc(OC)c1	1
Cc1ccc(S(=O)(=O)/N=C(/Nc2ccc3[nH]c(=O)[nH]c3c2)c2ccccc2)cc1	0.9
Cc1nn(Cc2ccc(F)cc2)c(C)c1NC(=O)c1cccnc1Cl	1.1
COc1cccc(C(=O)Nc2cc3c(cc2Br)OCCCO3)c1	1.1
CCN(CC(=O)Nc1ccc(Cl)c(S(=O)(=O)N(C)C)c1)Cc1nc2ccccc2c(=O)[nH]1	2.1 (active)
COc1ccccc1NC1=NC2(CCCC2)N=C(N)N1	0.9
COc1ccc(S(=O)(=O)N(C)CC(=O)N2CCCC2)cc1Cl	1
NC(=O)C1CCN(C(=O)COc2cccc3cccnc23)CC1	1
CCCn1c(C(O)c2ccc(OCC)cc2)nc2ccccc21 (stereo not drawn)	19.1 (active)
